The text below walks through data of PubChem BioAssay (NCI).

Among the test systems are HCT-15 colon; HT29 colon; SNB-75 CNS; SNB-19 CNS; U251 CNS; PC-3 prostate; SK-MEL-5 melanoma; UACC-62 melanoma; LOX IMVI melanoma; SK-MEL-28 melanoma; SK-MEL-2 melanoma; EKVX NSCLC; SN12C renal; UO-31 renal; TK-10 renal; ACHN renal; CAKI-1 renal; CCRF-CEM leukemia; MOLT-4 leukemia; A498 renal.
Common to all, as to assay: NCI-60 one-dose screen, 48 h (100 = growth as untreated, 0 = no growth, -100 = all killed)
Holding throughout (details): 10 µM unless noted

The panel holds about 83,000 compounds, 20% with a hit somewhere; the sample as a whole holds those more often.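 The endpoint reported here, percent growth, reads 100 for growth as untreated, 0 for no net growth and -100 for all cells dead.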 Unmarked numbers belong to inactive results. Activity calls are given as the source filed them. How the source made its calls: active means growth percent below 10; inactive means the rest.

For `COc1ccc2c(c1)C=CC1(O2)Oc2ccc(OC)cc2C=C1C` (configuration not stated), the growth in the assay on HCT-15 colon was 24.7%; in the assay on HT29 colon it was 4.04% (active); in the assay with SNB-75 CNS, -8.45% (active); in the assay with SNB-19 CNS, 27.5%; with U251 CNS it was 12.3%; in the assay on PC-3 prostate, 29.8%. In addition, the growth was 24.9% in the assay with SK-MEL-5 melanoma; 19.1% with UACC-62 melanoma; 22.2% in the assay with LOX IMVI melanoma; 54.2% in the assay with SK-MEL-28 melanoma; 47.3% with SK-MEL-2 melanoma; 47.3% in the assay on EKVX NSCLC. In addition, the growth is 51.9% with SN12C renal; 44.9% in the assay on UO-31 renal; 98% in the assay on TK-10 renal; 38% in the assay on ACHN renal; 30.3% in the assay on CAKI-1 renal; 7.74% (active) in the assay on CCRF-CEM leukemia. For the same molecule, the growth in the assay with MOLT-4 leukemia is 9.45% (active).
Take `Brc1cc(-c2cc(-c3ccc4c(c3)OC=CO4)[nH]n2)cs1`: the growth with HCT-15 colon was 51%; with HT29 colon, 90%; with SNB-75 CNS, 83.5%; with SNB-19 CNS, 84.1%; in the assay with U251 CNS it was 81.3%; in the assay on PC-3 prostate, 97.3%. Further, the growth in the assay with SK-MEL-5 melanoma is 87.5%; with UACC-62 melanoma, 76.9%; in the assay with LOX IMVI melanoma it was 80%; with SK-MEL-28 melanoma, 94.2%; in the assay with SK-MEL-2 melanoma, 106%; in the assay on EKVX NSCLC it was 72.8%. For the same molecule, the growth with SN12C renal was 98.8%; in the assay with UO-31 renal, 71.2%; in the assay on TK-10 renal it was 192%; with ACHN renal, 93.7%; in the assay on CAKI-1 renal it was 63.8%; in the assay with CCRF-CEM leukemia, 89.9%. Besides, the growth in the assay on MOLT-4 leukemia is 78.7%.
Consider `O=C(/C=C/c1cccc(F)c1)c1cccc(OCCCOc2cccc(C(=O)/C=C/c3cccc(F)c3)c2)c1`, for which the growth in the assay on HCT-15 colon is 9.37% (active); with HT29 colon, 9.59% (active); in the assay on SNB-75 CNS, 112%; with SNB-19 CNS it was 65.1%; with U251 CNS, 34.5%; with PC-3 prostate it was 36.9%. Besides, the growth with SK-MEL-5 melanoma is 99.4%; in the assay with UACC-62 melanoma, 81.3%; with LOX IMVI melanoma, -37.9% (active); with SK-MEL-28 melanoma, 106%; in the assay on SK-MEL-2 melanoma it was 97.3%; in the assay with EKVX NSCLC it was 47.2%. Also, the growth in the assay with UO-31 renal is 37.6%; in the assay with TK-10 renal it was 114%; with ACHN renal, 89.4%; in the assay on CAKI-1 renal, 90.4%; in the assay with A498 renal, 90.8%; in the assay on CCRF-CEM leukemia, 36.8%. In addition, in the assay on MOLT-4 leukemia, the growth is 56.3%.
With `CNC(=O)c1cc(Oc2ccc3c(c2)sc2nc(-c4ccc(N(C)C)cc4)cn23)ccn1`, the growth was 8.11% (active) in the assay with HCT-15 colon; -16.1% (active) in the assay with HT29 colon; 17.8% in the assay on SNB-75 CNS; 25% with SNB-19 CNS; 13.5% in the assay with U251 CNS; 32.4% with PC-3 prostate. Moreover, the growth in the assay with SK-MEL-5 melanoma is 11.9%; in the assay on UACC-62 melanoma, 41.4%; with LOX IMVI melanoma, 0.0095% (active); with SK-MEL-28 melanoma it was 56.8%; in the assay on SK-MEL-2 melanoma, 59.7%; in the assay with EKVX NSCLC, 53.8%. Further, the growth was 43% in the assay on SN12C renal; 33% in the assay on UO-31 renal; 77.2% in the assay with TK-10 renal; 21.7% in the assay on ACHN renal; 32.3% in the assay with CAKI-1 renal; 9.49% (active) in the assay on CCRF-CEM leukemia. Also, in the assay on MOLT-4 leukemia, the growth is 15.1%.
As to `CC(C)=CCC[C@](C)(O)[C@H]1CC[C@]2(C)[C@@H]1CC[C@@H]1[C@@]3(C)CC[C@H](N)C(C)(C)[C@@H]3CC[C@]12C`, the growth with HCT-15 colon was 20.3%; with HT29 colon it was 59.6%; with SNB-75 CNS, 87.2%; in the assay with SNB-19 CNS, 81.2%; with U251 CNS, 48.2%; in the assay with PC-3 prostate it was 68.3%. For the same molecule, the growth is 84.2% in the assay on SK-MEL-5 melanoma; 91% in the assay with UACC-62 melanoma; -82.5% (active) with LOX IMVI melanoma; 108% in the assay on SK-MEL-28 melanoma; 109% in the assay with SK-MEL-2 melanoma; 73.4% in the assay with EKVX NSCLC. The growth is 96.1% with SN12C renal; 77.1% in the assay on UO-31 renal; 127% in the assay on TK-10 renal; 91.7% in the assay on ACHN renal; 67.8% in the assay with CAKI-1 renal; 0.154% (active) in the assay with CCRF-CEM leukemia. In addition, the growth in the assay with MOLT-4 leukemia was 4.46% (active).
On to `CC(=O)OC[C@@]12Oc3c(cccc3-c3ccc(O)c4c3O[C@]3(COC(C)=O)C(=C4O)C(=O)C[C@H](C)[C@@H]3OC(C)=O)C(O)=C1C(=O)C[C@H](C)[C@@H]2OC(C)=O`, for which the growth was 11.9% in the assay with HCT-15 colon; 10.4% in the assay with HT29 colon; -10.4% (active) in the assay on SNB-75 CNS; 17.7% in the assay with SNB-19 CNS; 16.6% in the assay on U251 CNS; 11.6% with PC-3 prostate. The growth is -62.8% (active) in the assay with SK-MEL-5 melanoma; -36.9% (active) with UACC-62 melanoma; -66.1% (active) in the assay with LOX IMVI melanoma; 9.46% (active) with SK-MEL-28 melanoma; -20.4% (active) in the assay on SK-MEL-2 melanoma; 16.4% in the assay with EKVX NSCLC. The growth in the assay with SN12C renal was 7.7% (active); in the assay on UO-31 renal, 9.35% (active); in the assay on TK-10 renal it was 9.84% (active); in the assay with ACHN renal, 7.48% (active); in the assay with CAKI-1 renal, 0.254% (active); with MOLT-4 leukemia, 4.81% (active).
On to `Cn1c(SCC(=O)c2ccc(Br)cc2)nc2ccccc2c1=O`, for which the growth is 99.5% with HCT-15 colon; 101% in the assay with HT29 colon; 94.3% in the assay on SNB-75 CNS; 100% in the assay on SNB-19 CNS; 103% in the assay with U251 CNS; 96.5% with PC-3 prostate. Moreover, the growth with SK-MEL-5 melanoma was 92.5%; in the assay on UACC-62 melanoma, 77.5%; in the assay on LOX IMVI melanoma, 95.9%; in the assay on SK-MEL-28 melanoma, 97.3%; with SK-MEL-2 melanoma, 102%; in the assay with EKVX NSCLC, 82.2%. Further, the growth in the assay with UO-31 renal is 75.9%; in the assay on TK-10 renal it was 117%; with ACHN renal, 96.1%; with CAKI-1 renal, 85.4%; in the assay on A498 renal, 92.7%; in the assay on CCRF-CEM leukemia it was 91.9%. Further, the growth with MOLT-4 leukemia was 99%.
